For 92 molecules, inhibition results are on record in PubChem BioAssay AID2018 (Sanford-Burnham Center for Chemical Genomics, 2009).

The campaign covered roughly 1,200 compounds. About 600 (50%) were called active. So high a share suggests a set chosen from earlier hits. The list shows a part of the results. Results with a measured potency or affinity are listed apart. A number with no mark means an inactive call. No stated cut-off is given here; in the data, active means inhibition above about 42%; inactive means the rest.

The experiment deals with SUMO-conjugating enzyme UBC9 (Homo sapiens) (UniProt P63279). Nature of the experiment: SUMOylation inhibitor hit validation, confirmation, SUMOylation inhibitor project, biochemical, AlphaScreen (AID 2018). The settings on record: AlphaScreen in vitro SUMOylation assay; at 35 µM; stronger effect = higher value. (Alpha assays give light when donor and acceptor beads are brought close together.)
Sequence of SUMO-conjugating enzyme UBC9 (Homo sapiens) (P63279 whole entry, looked up): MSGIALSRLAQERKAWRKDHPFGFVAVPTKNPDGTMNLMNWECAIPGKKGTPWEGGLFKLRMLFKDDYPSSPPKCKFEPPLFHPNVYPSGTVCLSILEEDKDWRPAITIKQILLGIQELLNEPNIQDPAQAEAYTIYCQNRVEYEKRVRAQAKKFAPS
For the molecule `Cc1cc(=O)n2[nH]c(N)c(N=Nc3ccccc3)c2n1`, the inhibition is 23.6%. With `O=[N+]([O-])c1cc(Cl)cc(/C=N/NC(=S)Nc2ccc(S(=O)(=O)N3CCOCC3)cc2)c1O` the figure was 102% (active); with `Cc1ccc(-n2nc(C)c3c2OC(N)=C(C#N)C3c2ccc(C)o2)cc1` (configuration not stated), 81.4% (active). Under `Cc1ccoc1C(=O)NCCCNC(=O)c1occc1C` stands 56.7% (active); under `Cc1ccc(Sc2cc(NCCCO)c([N+](=O)[O-])c3nonc23)cc1`, 35.8%; under `COCCn1c(N)c(C(=O)OCc2ccccc2)c2nc3ccccc3nc21`, -26.1%. Regarding `O=C(O)CSc1cc(C(=O)c2ccccc2O)cn2c(=O)c3c(-c4ccccc4)csc3nc12`, the inhibition is 99.2% (active).

As for `Cc1ccc(N=Nc2c(N)[nH]n3c(=O)cc(C)nc23)cc1`, the inhibition is 37.3%.

Take `C=CCn1c(SCC(=O)N2N=C(c3ccco3)CC2c2ccco2)nnc1-c1ccncc1` (configuration not stated): the inhibition is 3.2%.

As for `O=C(NCc1ccc(F)cc1)C(=O)c1cn(CC(=O)N2CCCC2)c2ccccc12`, the inhibition was 11.6%. With `CC(=O)Nc1ccc(-c2nc3ccc(NC(C)=O)cc3o2)cc1` the figure was 25.1%; with `COc1ccc(/C=N/N=C2/CC(C)(C)Cc3n[nH]c(=O)cc32)cc1`, 26.2%.

Take `CCOC(=O)C1=C(C)NC(=O)CC1c1cc2c(cc1[N+](=O)[O-])OCO2` (configuration not stated): the inhibition is 14.6%. Under `COc1cc2c(C#N)c(N3CCCCC3)nc(N)c2c(N)n1` stands 47.6% (active); under `Cn1c(=O)c(Nc2ccc(O)cc2)c2c3c(cccc31)C(=O)c1ccccc1-2`, 91.8% (active).

For `O=[N+]([O-])c1c(NCCO)cc(N2CCCCCC2)c2nonc12`, the inhibition is 6%. Under `CN1CCc2cc3c(c4c2[C@H]1[C@H](O)c1ccccc1-4)OCO3` stands 74% (active); under `CCOc1cc(CNc2ccc(N3CCN(C(C)=O)CC3)cc2)cc(Br)c1OC`, 45.3% (active). With `[O-]/C(=C(\C(=S)Nc1cccc2ccccc12)[n+]1ccccc1)c1ccc(Cl)s1` the figure was 53.6% (active); with `Cc1ccc(Cn2cccc(NS(C)(=O)=O)c2=O)cc1`, 26.5%. `Cc1occc1C(=O)N1CCN(c2ccccc2)CC1`: the inhibition was 19.6%. Under `O=[N+]([O-])c1c(NCCCO)cc(Sc2nc3ccccc3s2)c2nonc12` stands 37.6%. With `O=C1N=c2ccccc2=C1c1c(O)n(-c2cccc(F)c2)[nH]c1=O` the figure was 12%; with `NC(=O)C1CCN(C2=C(NS(=O)(=O)c3ccccc3)C(=O)c3ccccc3C2=O)CC1`, 35.9%; with `CC(=O)c1ccc(N2CCN(C(=O)c3cccs3)C(C)C2)c(F)c1` (configuration not stated), 14.2%. Under `C=CCn1c(N)c(C(=O)NCC2CCCO2)c2nc3ccccc3nc21` (configuration not stated) stands -9.9%; under `Cc1c(C(=O)O)c(C(=O)O)nc2ccc(N3CCOCC3)cc12`, -17.6%; under `CC(=O)c1ccc(NC(=O)Nc2cccnc2)cc1`, -7.1%. On to `NC(=O)c1sc2nc(-c3ccco3)ccc2c1N`, for which the inhibition was 20%. Under `O=C(Cc1cccc2ccccc12)NN1C(=O)/C(=C\c2cccnc2)SC1=S` stands 29.3%. With `CCOc1c(Br)cc(/C=C2\C(=O)N(CCC#N)N=C2C)cc1OC` the figure was 8.8%. Under `O=C1CC(c2ccco2)CC(O)=C1C=NCC1NCCc2ccccc21` (configuration not stated) stands 18.6%; under `COc1ccc(CN2C(=O)Cc3c2nc(N)c2c(N)nc(N4CCOCC4)c(C#N)c32)cc1`, 11%. Consider `O=c1oc(-c2cccs2)nc2sc3c(c12)CCC3`, for which the inhibition is -2.8%. Under `[O-]/C(=C(\C(=S)Nc1cccc2ccccc12)[n+]1cccc(CO)c1)c1ccc(Cl)s1` stands 31.7%; under `Cc1ccc(NC2=CC(=O)CC(c3ccco3)C2)c(N)c1` (configuration not stated), 20.2%. With `CCOc1cc2c(C#N)c(N3CCOCC3)nc(N)c2c(N)n1` the figure was 44.2% (active). With `CCOC(=O)c1c(-c2ccccc2)oc2ccc(OC(C)C(=O)O)cc12` (configuration not stated) the figure was -14%. Turning to `O=C(NCc1ccccc1)Nc1cccn(Cc2ccc(Cl)cc2)c1=O`, the inhibition was -10.4%.

As to `COCCNC(=O)c1c(N)n(CCCn2ccnc2)c2nc3ccccc3nc12`, the inhibition was 5.2%.

`CC1(C)CC(=O)C2=C(C1)Nc1[nH]c(=S)[nH]c(=O)c1C2c1ccccc1` (configuration not stated): the inhibition is 12.7%. Under `Cc1ccc(S(=O)(=O)NNC(=O)Nc2cccc3ccccc23)cc1` stands 9.6%; under `NC(=O)C1CCN(C2=C(NS(=O)(=O)c3ccc(Cl)cc3)C(=O)c3ccccc3C2=O)CC1`, 87.2% (active); under `O=C1CC(N2CCOCC2)=NN1c1ccc([N+](=O)[O-])cc1`, 51.4% (active). As to `O=C(COC(=O)c1cc(-c2cccs2)nc2ccccc12)NCc1ccco1`, the inhibition was 7.3%.

Take `CC(C)(C)c1cnnn1-c1cccc([N+](=O)[O-])c1`: the inhibition was 5.8%. For `COc1ccc(S(=O)(=O)C(C#N)c2nc3ccccc3nc2N2CCCC(C)C2)cc1` (configuration not stated), the inhibition is 49.9% (active). Turning to `O=c1c2ccccc2nc(/C=C/c2cccnc2)n1Cc1ccccc1`, the inhibition was 98.2% (active). With `COc1ccc(Cc2n[nH]c(=S)n2NC(=O)Nc2ccc(Cl)c(Cl)c2)cc1`, the inhibition was 24.4%. With `O=c1c2ccccc2nc2n1CCC2` the figure was 97.9% (active); with `S=C(Nc1ccc(Cl)cc1)Nc1cccc2cnccc12`, 42.2% (active); with `CCc1ccc2c(c1)c1nc(C)sc1n2CC`, 20.9%. With `COCCn1c(N)c(C#N)c2nc3ccccc3nc21` the figure was 29.5%; with `CC1CCCN(C2=C(NS(=O)(=O)c3ccc(Br)cc3)C(=O)c3ccccc3C2=O)C1` (configuration not stated), 55.3% (active); with `S=c1[nH]nc(-c2cc(-c3ccco3)[nH]n2)n1-c1cccc2ccccc12`, 46.9% (active). Under `CCN(CC)S(=O)(=O)c1cc(C)ccc1SC` stands -1%. In the case of `CC1=NN(c2ccccc2)C(=O)/C1=C\c1cn(CCC#N)nc1-c1ccc(Cl)cc1`, the inhibition is 60.8% (active). With `O=C(Nc1ccccc1F)Nc1cc(S(=O)(=O)N2CCOCC2)ccc1N1CCCC1` the figure was 13.5%; with `COc1ccc(-c2nc3ccncc3[nH]2)cc1OC`, 11.1%; with `COc1ccc(NC(=S)Nc2ccc3nsnc3c2)cc1`, 101% (active). Under `Cc1ccc(-n2c(SCC(=O)N/N=C/c3ccccc3C(=O)O)nnc2-c2ccc(Cl)cc2)cc1` stands 3.5%; under `Oc1ccc(/C=N/Nc2cc(N3CCCC3)nc(N3CCCC3)n2)cc1O`, 102% (active).

With `O=C(NC(=S)Nc1cccc2c(O)cccc12)c1cccc(Br)c1`, the inhibition was 52.7% (active).

For the molecule `COc1ccc(C2=NN(C(=O)c3cccs3)C(c3ccccc3O)C2)cc1` (configuration not stated), the inhibition was 27.7%. Under `O=C(N/N=C/c1ccc(O)cc1O)C(=O)N/N=C/c1ccc(O)cc1O` stands 101% (active). As for `O=C1NC(=O)c2cc(NC(=O)C3CCCCC3)ccc21`, the inhibition is 8.7%. With `COCCNC(=S)Nc1ccc2nsnc2c1` the figure was 6.6%; with `Cc1cc[n+](-c2[nH]c(=O)sc2/C=N/N=C(\[O-])c2ccncc2)cc1`, -9.7%; with `NNc1nc2c(Cl)ccc(Cl)c2s1`, 8%.

As to `COc1ccc(-n2c(NC(=O)c3ccco3)c(C#N)c3nc4ccccc4nc32)cc1`, the inhibition was 101% (active). Under `Nc1cccc2cnccc12` stands 45.1% (active); under `CC(C)CC(=O)Nc1ccc2oc(-c3cccnc3)nc2c1`, 16.9%; under `Cc1cccn2c(=O)c3cc(C#N)c(=NC(=O)c4ccco4)n(Cc4ccco4)c3nc12`, 25.4%. Under `Cc1oc2c(c(C)cc3oc(=O)c(CC(=O)N[C@@H](C)C(=O)O)c(C)c32)c1C` stands -7%. As to `COc1ccc(C(=O)CSc2nnc(-c3ccco3)c(-c3ccco3)n2)cc1`, the inhibition is 43% (active). Under `COCCNC(=O)CCC1CCN(Cc2ccc(-c3ccccc3)cc2)CC1` stands -1.3%. Under `O=C(NCc1ccccc1)Nc1cccn(Cc2ccccc2Cl)c1=O` stands 20.8%.

With `COc1ccc(-c2ccnc3nc(/N=C/N(C)C)nn23)cc1`, the inhibition is -8.3%. With `CNc1nnc(-c2cc3ccccc3oc2=O)s1` the figure was 28.9%; with `Cc1c(N=C2C=CC(=O)c3ccccc32)c(=O)n(-c2ccccc2)n1C`, 102% (active). Turning to `N#Cc1c(-c2cccc(Br)c2)cc(-c2ccco2)[nH]c1=O`, the inhibition is 54% (active). Consider `Cc1cccn2cc(-c3ccc(S(=O)(=O)N4CCOCC4)cc3)nc12`, for which the inhibition is -6.1%. Under `Cc1cc(=O)[nH]c(SCC(=O)Nc2cccc(C(F)(F)F)c2)n1` stands -20.9%. Under `COc1ccc(-c2csc(CCN3N=C(C)CC3=O)n2)cc1` stands 53.9% (active); under `Cc1cccc(S(=O)(=O)C(C#N)c2nc3ccccc3nc2N2CCCC2)c1` (configuration not stated), 28.3%. Under `CC(=O)Nc1cccc(NC(=S)Nc2cccc3ccccc23)c1` stands 28.9%; under `O=C(O)CCCCCNc1ccc2nsnc2c1[N+](=O)[O-]`, -10.2%.

For `O=C(Nc1ccccc1)Nc1ccno1`, the inhibition was -7.1%. Regarding `CN(C)c1cc(N/N=C/c2ccccc2C(F)(F)F)nc(N(C)C)n1`, the inhibition was 72.9% (active). With `CN(C)/C=C1\Oc2ccc3ccccc3c2C1=O`, the inhibition is -1.5%. `Cc1c(C(=O)c2ccc(F)cc2F)c2ccccn2c1CCC#N`: the inhibition was 15.4%. Turning to `C=CCNC(=O)c1c(N)n(-c2cccc(S(N)(=O)=O)c2)c2nc3ccccc3nc12`, the inhibition was 2%.

As a reminder, the inhibition is the drop in the measured response relative to a control, in per cent.
